Screening data as filed in PubChem.
Most compounds without a hit are left out; they make up all but 12% or so of the library.
JMJD2A Tudor: qHTS Assay for Inhibitors of JMJD2A-Tudor Domain. Lysine-specific demethylase 4A (Homo sapiens), O75164. AlphaScreen JMJD2A-Tudor / H3K4me3 peptide binding. Potency, µM (highest dose often 114 µM), most hits filed as inhibitors. 390,000 tested, 4.4% active. AID 504339, 2011; note: nearly all actives have a fitted effect of over 50% in size
BAZ2B inh: qHTS Assay for Inhibitors of BAZ2B; Bromodomain adjacent to zinc finger domain protein 2B (Homo sapiens), Q9UIF8; AlphaScreen BAZ2B-H3K14Ac peptide displacement; Potency, µM (series often up to 114 µM), hits mostly inhibitors; 360,000 tested, 4.4% active; AID 504333, 2011; note: nearly all actives have a fitted effect of over 60% in size
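Multi-concentration screen (max 110 uM) measuring displacement of acetylated histone H3 peptide from BAZ2B by AlphaScreen, using 50 nM protein, 50 nM peptide and 10 ug/mL streptavidin donor plus Ni-chelate acceptor beads.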
L3MBTL1 inh: qHTS Assay for the Inhibitors of L3MBTL1; AlphaScreen L3MBTL1–H3K9me1 peptide binding; Potency, µM (titrated, usually from 57.1 µM), usual class: inhibitors; 230,000 tested, 0.66% active; AID 485360, 2010; note: nearly all actives have a fitted effect of over 60% in size
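AlphaScreen assay: L3MBTL1 (50 nM final) was preincubated 30 min at room temperature with biotinylated H3(1-15)K9me1 peptide (75 nM final), then 30 min with library compounds; streptavidin donor and nickel chelate acceptor beads (10 ug/mL final) added, 30 min dark.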
HP1b binding inh: HTS for Inhibitors of HP1-beta Chromodomain Interactions with Methylated Histone Tails; Chromobox protein homolog 1 (Homo sapiens), P83916; AlphaScreen HP1-beta / biotin-H3K9me3 peptide binding; Potency, µM (series often up to 114 µM), usual class: inhibitors; 390,000 tested, 0.56% active; note: nearly all actives have a fitted effect of over 70% in size
Target sequence (P83916 whole entry, looked up): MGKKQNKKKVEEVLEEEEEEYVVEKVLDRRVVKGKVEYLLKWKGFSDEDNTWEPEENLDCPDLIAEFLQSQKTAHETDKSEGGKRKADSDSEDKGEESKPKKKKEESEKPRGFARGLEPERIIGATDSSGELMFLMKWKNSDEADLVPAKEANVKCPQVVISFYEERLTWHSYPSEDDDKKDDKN
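AlphaScreen: HP1-beta (50 nM) preformed 30 min with biotin-H3(1-18)K9me3 peptide (50 nM) in PBS pH 7.4, 0.01% Tween-20. Compound added for 30 min at RT, then streptavidin donor/nickel chelate acceptor beads (10 ug/mL) for 30 min.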
G9a block: qHTS Assay for Inhibitors of Histone Lysine Methyltransferase G9a. Histone-lysine N-methyltransferase EHMT2 (Homo sapiens), Q96KQ7. G9a H3K9 monomethylation, AlphaScreen, 2 h. Potency, µM (doses to about 102 µM), hits mostly inhibitors. 350,000 tested, 8.8% active; note: nearly all actives have a fitted effect of over 75% in size
Target sequence (Q96KQ7 913-1193 limits assumed): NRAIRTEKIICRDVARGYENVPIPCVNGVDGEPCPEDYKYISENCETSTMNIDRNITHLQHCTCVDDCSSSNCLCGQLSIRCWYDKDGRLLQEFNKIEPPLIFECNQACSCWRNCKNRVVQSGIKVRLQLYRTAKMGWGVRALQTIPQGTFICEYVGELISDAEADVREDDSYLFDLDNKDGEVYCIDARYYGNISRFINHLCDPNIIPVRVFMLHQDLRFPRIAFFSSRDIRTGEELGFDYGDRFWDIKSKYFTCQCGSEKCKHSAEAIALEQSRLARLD
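Methyltransferase reactions run at room temperature for 2 h (20 nM enzyme, 500 nM biotin-H3K9 peptide, 20 uM SAM) after a 15 min compound preincubation; product detected by AlphaScreen beads and anti-H3K9me1 antibody.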
Sfp inh: qHTS Assay for Inhibitors of Bacillus subtilis Sfp phosphopantetheinyl transferase (PPTase) | 310,000 tested, 3.5% active | Biochemical Sfp PPTase activity, qHTS | Potency, µM, most hits filed as inhibitors | 4'-phosphopantetheinyl transferase ffp (Bacillus subtilis), Q9F4F7;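 note: the enzyme is Sfp with the accession as filed and its product quenches rhodamine fluorescence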
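Fluorescence-quenching assay with 15 nM Sfp, 5 uM rhodamine-CoA and 12.5 uM BHQ-2-labelled ybbR peptide in pH 7.6 Hepes/MgCl2 buffer. Enzyme was pre-incubated with compound for 15 min at room temperature. Rate was taken from the 30-min fluorescence change (525/598 nm).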
A number is an active result; . = inactive; ? = inconclusive; / = no result shown; [ ] = another dose, or the depositor's remark. Calls come from the whole dose curve; as a rule, active = well fitted curve in the direction sought with a large enough effect; inconclusive = small, poorly fitted or top-dose-only effect, or another doubt; inactive = no such curve, though single readings can be large; an effect the other way counts as inactive or inconclusive.

SMILES	JMJD2A Tudor	BAZ2B inh	L3MBTL1 inh	HP1b binding inh	G9a block	Sfp inh
O=c1cnnc(Nc2ccc(Nc3ccccc3)cc2)[nH]1	?	.	/	.	40µM	.
Cc1cc(C(=O)COC(=O)c2n[nH]c3ccccc23)c(C)n1C	63µM	?	.	.	?	.
CC(C)CCC(CC(C)O)c1n[nH]c(=S)n1-c1ccccc1 (stereo not given)	8.9µM	.	.	.	6.3µM	.
O=C(NCCCn1cccn1)C1CCC(=O)N(CCc2ccccc2)C1 (stereo not given)	.	.	/	.	.	.
C/C=C\C=C\C(=O)N1CC2(CC(c3cccc(NC(=O)CC(c4ccccc4)c4ccccc4)c3)=NO2)C[C@H]1C(N)=O (stereo not given in full)	?	?	/	.	.[12.7 µM]	44.7µM
COc1cc(S(=O)(=O)N2CC(=O)Nc3ccccc32)ccc1NC(C)=O	.	.	/	.	40µM	.
Cc1oc(C)c(C(=O)Nc2ccccc2)c1C	/	/	/	/	/	.
COc1cc(/C=C/C(=O)OCC(=O)NCCc2ccc(S(N)(=O)=O)cc2)ccc1OCC#N	.	.	.	.	.	/
CC(C)CC(=O)NC(NC(=S)Nc1ccccc1)C(Cl)(Cl)Cl (stereo not given)	.	.	.	.	31.6µM	.
CCOC(=O)c1sc(NC(=O)c2cc(-c3ccccc3)nc3ccccc23)c(C#N)c1C	.[11.4 µM]	?	.	?	.[0.0925 µM]	40µM
Nc1ccc(N=Nc2ccccc2O)c(N)c1	35µM	/	/	?	/	/
COC(=O)CC1C(=O)NCCN1C(=S)Nc1cc(C)cc(C)c1 (stereo not given)	.	.	.	.	.	.
Cc1cc(S(=O)(=O)NCC(C)C)ccc1OCC(=O)NCc1ccccn1	22.4µM	?	/	.	?	.
COc1ccccc1NS(=O)(=O)c1ccc2c(c1)CCC(=O)N2	.	/	/	/	/	/
CC(=O)N/N=C/c1c(C)[nH]n(-c2ccccc2)c1=O	50µM	79µM	/	.	.	.
Cn1cnnc1SCC(=O)N1CCN(C(=O)c2ccco2)CC1	.	.	/	.	35.5µM	.
O=C(Nc1nnc(-c2ccccc2Cl)o1)c1ccco1	79.4µM	79.4µM	.	.	?	.
CCCCn1c(N)c(N(CCOC)C(=O)c2ccc(N3C(=O)CCC3=O)cc2)c(=O)[nH]c1=O	.	.	.	.	.[0.501 µM]	/
CCOC(=O)C(CCc1ccccc1)NC(C)C(=O)N1Cc2cc(OC)c(OC)cc2CC1C(=O)O (stereo not given)	/	/	/	/	.[12.7 µM]	.
Cc1cc(=O)n2[nH]c(N)c(N=Nc3ccccc3)c2n1	.	.	.	.	.	.
Cc1cc(S(=O)(=O)N2CCCC(N(C)CCc3ccccn3)C2)c(C)s1 (stereo not given)	/	.	/	/	50µM	.
Cc1ccc(Cn2c(C)cc3c(c2=O)C(c2cccs2)C(C#N)=C(N)O3)cc1 (stereo not given)	.	.	.	.	.	.
O=C1CCC(C(=O)N2CCC(CO)CC2)CN1Cc1ccc(Cl)cc1 (stereo not given)	.	.	/	.	.	.
CCOc1ccccc1NC(=O)c1c(NCc2ccc(OC)c(OC)c2OC)sc2c1CCC(C)C2 (stereo not given)	.	.	/	.	?	/
Clc1ccccc1-c1ncc2ccccn12	18µM	56µM	.	?	?	.
SMILES	JMJD2A Tudor	BAZ2B inh	L3MBTL1 inh	HP1b binding inh	G9a block	Sfp inh
CCCc1cc2c(n1Cc1ccc(OC)cc1)C(C)C1CN(C(=O)c3ccccc3)C(C)(C(=O)OC)C21 (stereo not given)	/	/	/	/	/	.
O=C(O)C(=O)Cc1c[nH]c2ccccc12	44.7µM	?	.	?	25.1µM	?
Cc1ccc(C(=O)CC2(O)C(=O)N(CCc3ccccc3)c3ccc(Br)cc32)o1 (stereo not given)	.	.	/	.	?	7.9µM
COC(=O)c1ccc(NC(=O)c2c(NCc3ccc(OC)c(OC)c3)sc3c2CCCC3)cc1	?	.	/	.	?	/
O=C(NCCCO)/C(=C\c1ccco1)NC(=O)c1ccco1	.	.	.	.	71µM	.
COc1ccc(N=Cc2ccccc2O)cc1	.	/	/	.	/	/
COc1ccccc1OCCSc1nc(-c2ccc(C(C)(C)C)cc2)nc2cc(=O)[nH]n12	.	?	/	.	.	/
Cc1c(Cl)cccc1NC(=O)CC1SCCNC1=O (stereo not given)	.	.	/	.	.[12.7 µM]	.
Nc1ncnc2c1[nH]c(=S)n2C1OC(CO)C(O)C1O (stereo not given)	?	/	/	.	/	/
COc1ccc(C(CNC(=O)c2cc(SC)ccc2Cl)N(C)C)cc1 (stereo not given)	.[11.4 µM]	.	.	.	.	.
Nc1ccccc1OC1=NS(=O)(=O)c2ccccc21	.	/	/	/	/	/
CCOC(=O)c1[nH]c(C)c(C(=O)OCC)c1C	.	.	/	.	.	.
C[C@H]1CN([C@@H](C)CO)C(=O)Cc2cc(NS(=O)(=O)c3cn(C)cn3)ccc2O[C@@H]1CN(C)C(=O)Nc1ccc(F)cc1	.	/	.	.	/	/
Nn1c(SCC(=O)NCCC2=CCCCC2)nnc1-c1cccnc1	.	.	.	.	45µM	/
Cc1ccc(CNC(=O)c2ccc(Cl)c(S(=O)(=O)N3CCCCC3)c2)cc1	.	.	.	.	.[12.7 µM]	/
C#CCOCCOCCOCCNc1nc(N2CCN(C(=O)Cn3cc(CC(C)O)nn3)CC2)nc(N2CCN(C(=O)[C@H](CCCCN)n3cc(CCC(=O)O)nn3)CC2)n1 (stereo not given in full)	.	.	.	.	50µM	.
CN1CC[n+]2cnc3ccccc3c21	.	.	.	.	2.51µM	?
CC(NCC(O)COc1ccc2ccccc2c1)c1ccccc1 (stereo not given)	0.79µM	50µM	/	45µM	14µM	.
COc1ccccc1NC(=O)c1cc2ccccc2o/c1=N\O	?	79.4µM	.	.	14.1µM	50.1µM
O=C(O)c1ccc(/C=C2\SC(=S)N(Nc3ccccc3)C2=O)cc1	.	?	.	.	50µM	.
CCOCC(=O)N1CCN(c2ccc([N+](=O)[O-])cc2)CC1	.	.	.	.	.	.
O=C(NCCc1ccccc1)C1CCN(Cc2ccccc2F)CC1	2.51µM	56.2µM	.	25.1µM	7.94µM	.
